20 molecules from PubChem BioAssay can be followed below.

Assay [1] in a line: antimalarial activity against Dd2 strain (AID 2302;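 active = growth inhibition above 50% at the single 2 µM test dose, taken to imply half-maximal potency below 2 µM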;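 note: 0% = DMSO untreated growth and 100% = chloroquine plus artemisinin killed control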). Particulars: P. falciparum Dd2 in RBCs, LDH growth readout, 72 h; at 2 µM; hits give high values.
Assay [2] in a line: human hepatoma cell viability loss – ATP luminescence, cytotoxicity control for P. falciparum antimalarial project, primary screen (AID 2303;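 active = inhibition above 50%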;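 note: 0% = DMSO wells and 100% = digitonin-killed cells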). Particulars: HepG2 viability, 24-48 h, at 10 µM, hits give high values.
The target of assay [3] is L-lactate dehydrogenase (Plasmodium falciparum (isolate CDC / Honduras)) (UniProt Q27743). The assay can be described thus: PfLDH activity inhibition – cell lysate, 3D7 strain, counter-screen for P. falciparum growth inhibition project (AID 2304).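 Note: 0% = vehicle and 100% = reference inhibitor.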 Particulars: P. falciparum 3D7 crude extract, LDH APAD/NBT absorbance; at 2 µM; hits give high values. (Counterscreens check selectivity or assay interference.)
Chain of L-lactate dehydrogenase (Plasmodium falciparum (isolate CDC / Honduras)) (Q27743 whole entry, looked up): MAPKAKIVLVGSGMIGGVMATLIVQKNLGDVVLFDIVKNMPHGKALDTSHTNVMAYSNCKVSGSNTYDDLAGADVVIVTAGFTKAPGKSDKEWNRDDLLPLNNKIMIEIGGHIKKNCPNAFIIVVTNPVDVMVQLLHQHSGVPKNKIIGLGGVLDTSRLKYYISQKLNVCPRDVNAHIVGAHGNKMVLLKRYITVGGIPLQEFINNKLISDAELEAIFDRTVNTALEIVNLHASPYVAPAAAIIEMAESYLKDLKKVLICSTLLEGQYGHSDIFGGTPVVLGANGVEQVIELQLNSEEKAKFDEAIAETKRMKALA

Assay [4] in a line: inhibition of 3D7 malaria parasite growth – strain 3D7 (AID 2306).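 Note: 0% = DMSO wells and 100% = chloroquine plus artemisinin control wells.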 Particulars: P. falciparum 3D7 erythrocytic growth, LDH absorbance, 72 h; at 2 µM; hits give high values.
For assay [5], the target named is Calcium-dependent protein kinase 1 (Plasmodium falciparum (isolate 3D7)) (UniProt P62344). Description: PfCDPK1 kinase inhibitors, biochemical, TCAMS library (AID 1159585; cut-off not given, nearly all actives have IC50 up to about 0.98 µM;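 note: inhibitors leave more ATP so luminescence rises with inhibition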). Particulars: recombinant PfCDPK1, Kinase-Glo ATP depletion luminescence. A general note: Kinase-Glo reads ATP consumption through a luciferase reaction.
Chain of Calcium-dependent protein kinase 1 (Plasmodium falciparum (isolate 3D7)) (P62344 whole entry, looked up): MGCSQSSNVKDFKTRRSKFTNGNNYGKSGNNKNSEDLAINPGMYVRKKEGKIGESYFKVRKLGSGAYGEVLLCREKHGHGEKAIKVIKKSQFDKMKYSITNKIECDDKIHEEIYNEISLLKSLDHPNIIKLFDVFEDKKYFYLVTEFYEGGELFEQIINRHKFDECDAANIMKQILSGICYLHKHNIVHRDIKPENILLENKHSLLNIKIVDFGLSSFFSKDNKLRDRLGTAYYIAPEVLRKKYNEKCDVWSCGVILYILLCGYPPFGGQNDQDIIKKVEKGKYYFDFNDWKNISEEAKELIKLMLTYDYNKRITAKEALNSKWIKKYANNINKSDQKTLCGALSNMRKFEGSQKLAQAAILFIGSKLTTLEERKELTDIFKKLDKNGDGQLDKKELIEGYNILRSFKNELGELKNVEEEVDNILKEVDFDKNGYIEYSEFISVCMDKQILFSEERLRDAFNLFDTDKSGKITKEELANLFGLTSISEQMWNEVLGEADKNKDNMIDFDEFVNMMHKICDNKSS
Assay [6] concerns the target Plasmodium falciparum protein kinase 6 (PK6, PF3D7_1337100) (UniProt Q8IDW1). Description: PfPK6 kinase inhibitors, biochemical, TCAMS library (AID 1159586). Particulars: recombinant PfPK6, Kinase-Glo ATP depletion luminescence.
The target in assay [7] is Protein kinase 7 (PK7), Plasmodium falciparum 3D7 (PF3D7_0213400) (UniProt Q7YTF7). The assay can be described thus: inhibition of Plasmodium PK7 catalytic activity – biochemical, TCAMS antimalarial set, Kinase-Glo luminescence (AID 1159587). The settings on record: recombinant PfPK7, Kinase-Glo ATP depletion luminescence.
Chain of Protein kinase 7 (PK7), Plasmodium falciparum 3D7 (PF3D7_0213400) (Q7YTF7 1-343): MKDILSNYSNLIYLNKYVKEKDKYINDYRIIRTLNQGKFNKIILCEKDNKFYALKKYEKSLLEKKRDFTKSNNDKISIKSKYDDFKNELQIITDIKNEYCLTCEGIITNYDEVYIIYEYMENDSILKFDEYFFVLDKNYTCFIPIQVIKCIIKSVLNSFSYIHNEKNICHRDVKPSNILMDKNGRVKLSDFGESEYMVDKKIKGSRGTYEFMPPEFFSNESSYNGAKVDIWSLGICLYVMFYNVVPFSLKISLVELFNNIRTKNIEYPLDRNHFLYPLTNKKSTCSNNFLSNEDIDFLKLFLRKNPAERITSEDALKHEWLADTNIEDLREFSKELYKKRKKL
The target of assay [8] is Calcium-dependent protein kinase 4 (Plasmodium falciparum (isolate 3D7)) (UniProt Q8IBS5). Description: PfCDPK4 kinase inhibitors, biochemical, TCAMS library (AID 1159588; cut-off not given, nearly all actives have IC50 up to about 0.91 µM). The settings on record: recombinant PfCDPK4, Kinase-Glo ATP depletion luminescence.
Chain of Calcium-dependent protein kinase 4 (Plasmodium falciparum (isolate 3D7)) (Q8IBS5 whole entry, looked up): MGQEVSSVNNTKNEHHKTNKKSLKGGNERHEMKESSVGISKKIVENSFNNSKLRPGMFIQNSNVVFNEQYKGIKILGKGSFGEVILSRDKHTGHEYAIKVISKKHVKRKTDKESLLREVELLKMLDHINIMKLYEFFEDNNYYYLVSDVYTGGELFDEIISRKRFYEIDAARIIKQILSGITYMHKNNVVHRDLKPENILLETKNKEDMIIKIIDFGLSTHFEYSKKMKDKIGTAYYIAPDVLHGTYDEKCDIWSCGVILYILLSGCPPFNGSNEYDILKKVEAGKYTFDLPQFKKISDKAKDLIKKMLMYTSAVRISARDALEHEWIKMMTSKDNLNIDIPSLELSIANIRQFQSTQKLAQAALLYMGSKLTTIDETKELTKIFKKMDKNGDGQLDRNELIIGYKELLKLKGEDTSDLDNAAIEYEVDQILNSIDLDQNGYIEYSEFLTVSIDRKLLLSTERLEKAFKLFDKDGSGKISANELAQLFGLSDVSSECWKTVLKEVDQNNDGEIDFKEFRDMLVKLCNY

A number with no mark means an inactive call. For some of these results: Measured potencies and affinities stand elsewhere. The source made the active and inactive calls. Unless noted, the rule behind the calls is not given here.

Chain of Plasmodium falciparum protein kinase 6 (PK6, PF3D7_1337100) (Q8IDW1 1-305): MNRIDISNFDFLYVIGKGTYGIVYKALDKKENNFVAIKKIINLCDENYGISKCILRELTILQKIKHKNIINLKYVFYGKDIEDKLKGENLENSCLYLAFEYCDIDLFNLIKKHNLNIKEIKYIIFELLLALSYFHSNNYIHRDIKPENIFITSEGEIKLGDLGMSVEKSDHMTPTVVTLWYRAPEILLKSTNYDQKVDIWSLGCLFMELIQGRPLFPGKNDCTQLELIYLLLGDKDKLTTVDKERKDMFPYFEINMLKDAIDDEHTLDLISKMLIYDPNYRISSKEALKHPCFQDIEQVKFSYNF

A word on the inhibition: it is the relative decrease from the control value, in per cent. Regarding `CC(C)C1=C[C@H]2C[C@]3(C4OCCO4)[C@@H]4CC[C@@H](C)[C@H]4C[C@@]2(COCc2cccc(C#N)c2)[C@]13C(=O)OC(c1ccccc1)c1ccccc1`, the growth inhibition in assay [1] was 92% (active); in assay [4] it was 88% (active). Also, the inhibition in assay [2] is -5%; in assay [3], 8%. Besides, the result in assay [5], in assay [6], in assay [7] and in assay [8] was inactive.

With `O=C(Nc1cccc(-c2ccc(-c3nc4ccc(F)cc4[nH]3)cc2)c1)c1ccncc1`, the growth inhibition in assay [1] was 96% (active); in assay [4], 101% (active). Further, the inhibition is 52% (active) in assay [2] and -5% in assay [3]. The outcome in assay [5], in assay [6], in assay [7] and in assay [8] was inactive.

As to `Cc1cnc(C(=O)Nc2cccc(-c3ccc(-c4nc5ccc(C(F)(F)F)cc5[nH]4)s3)c2)cn1`, the values for the growth inhibition in assay [1] and in assay [4] were 14% and 86% (active), respectively. Besides, the inhibition is 35% in assay [2] and -7% in assay [3]. Also, the outcome in assay [5], in assay [6], in assay [7] and in assay [8] was inactive.

`COc1cc(Nc2ccnc3ccc(C(F)(F)F)cc23)ccc1OCCCc1ccccc1`: the growth inhibition in assay [1] is 51% (active); in assay [4] it was 99% (active). For the same molecule, the inhibition in assay [2] was 11%; in assay [3], -10%. Also, the outcome in assay [5], in assay [6], in assay [7] and in assay [8] was inactive.

For `Clc1cc(Cl)c2cc(CN[C@H]3CCC[C@@H]3CNc3nc4ccccc4[nH]3)[nH]c2c1`, the growth inhibition was 58% (active) in assay [1] and 99% (active) in assay [4]. Also, the inhibition in assay [2] was 85% (active); in assay [3], -1%. Further, the result in assay [5], in assay [6], in assay [7] and in assay [8] was inactive.

On to `OCc1ccc(-c2cncc(Nc3cccc(Cl)c3)c2)cc1`, for which the values for the growth inhibition in assay [1] and in assay [4] were 100% (active) and 95% (active), respectively. The inhibition in assay [2] was 4%; in assay [3], -3%. Moreover, the result in assay [5], in assay [6], in assay [7] and in assay [8] was inactive.

For `CC(C)(C)CC(C)(C)c1ccc(O)c(C(=O)Nc2ccc([N+](=O)[O-])cc2)c1`, the growth inhibition was 99% (active) in assay [1] and 97% (active) in assay [4]. Moreover, the inhibition in assay [2] was 80% (active); in assay [3], 5%. The result in assay [5], in assay [6], in assay [7] and in assay [8] was inactive.

As for `CCC[C@@H]([C@@H](CC1CCCCC1)C(=O)N[C@H](C(=O)Nc1nccs1)[C@H](C)O)N(O)C=O`, the figures for the growth inhibition in assay [1] and in assay [4] were 75% (active) and 99% (active), respectively. Further, the inhibition in assay [2] is -4%; in assay [3], -5%. Besides, the outcome in assay [5], in assay [6], in assay [7] and in assay [8] was inactive.

`CCOc1ccc2nc3cc([N+](=O)[O-])ccc3c(N)c2c1`: the growth inhibition in assay [1] was 100% (active); in assay [4], 99% (active). Moreover, the inhibition is 67% (active) in assay [2] and 3% in assay [3]. Moreover, the result in assay [5], in assay [6], in assay [7] and in assay [8] was inactive.

As for `CCOC(=O)c1ccc(NC(=O)N(Cc2ccc(-c3ccc(CN4CCNCC4)cc3)cc2)C2CCN(Cc3ccccc3)CC2)cc1`, the growth inhibition in assay [1] was 93% (active); in assay [4] it was 102% (active). Besides, the values for the inhibition in assay [2] and in assay [3] were 14% and 3%, respectively. For the same molecule, the result in assay [5], in assay [6], in assay [7] and in assay [8] was inactive.

As to `c1cc(-c2nc3ccccc3[nH]2)nc(-c2nc3ccccc3[nH]2)c1`, the growth inhibition in assay [1] is 24%; in assay [4], 87% (active). For the same molecule, the inhibition in assay [2] is 7%; in assay [3] it was 0%. The result in assay [5], in assay [6], in assay [7] and in assay [8] was inactive.

Regarding `CCN1CCN(C(=O)NC(C(=O)N2CCCC(COc3ccc(Cc4ccccc4)cc3)C2)c2cccs2)C(=O)C1=O` (stereo not given), the figures for the growth inhibition in assay [1] and in assay [4] were 87% (active) and 95% (active), respectively. The inhibition in assay [2] was 12%; in assay [3], -6%. The result in assay [5], in assay [6], in assay [7] and in assay [8] was inactive.

Turning to `O=C(Nc1cccc(-c2ccc(-c3nc4ccccc4[nH]3)cc2)c1)c1cnn2cccnc12`, the growth inhibition in assay [1] was 1%; in assay [4] it was 87% (active). The inhibition was 9% in assay [2] and -3% in assay [3]. The outcome in assay [5], in assay [6], in assay [7] and in assay [8] was inactive.

Turning to `CCCNc1nc(Nc2ccccc2C)nc2ccccc12`, the growth inhibition in assay [1] was 64% (active); in assay [4], 95% (active). Moreover, the inhibition in assay [2] is 13%; in assay [3], 1%. In addition, the result in assay [5], in assay [6], in assay [7] and in assay [8] was inactive.

Take `CCc1cc2c(=O)c(-c3nc(C)cs3)c(N)oc2c(CN2CCCCC2)c1O`: the growth inhibition is 97% (active) in assay [1] and 99% (active) in assay [4]. Besides, the inhibition in assay [2] is -2%; in assay [3], 0%. Further, the outcome in assay [5], in assay [6], in assay [7] and in assay [8] was inactive.

With `CCc1c[nH]c2c(N3CCCS3(=O)=O)cc(C(=O)N[C@@H](Cc3ccccc3)[C@H](O)CNC3CCCCC3)cc12`, the figures for the growth inhibition in assay [1] and in assay [4] were 89% (active) and 99% (active), respectively. The figures for the inhibition in assay [2] and in assay [3] were 6% and -7%, respectively. In addition, the result in assay [5], in assay [6], in assay [7] and in assay [8] was inactive.

For `Cc1cccc2[nH]c(-c3cccc(-c4cccc(CNCc5ccccc5)c4)c3)nc12`, the growth inhibition in assay [1] is 56% (active); in assay [4] it was 101% (active). For the same molecule, the inhibition in assay [2] was 3%; in assay [3] it was -1%. For the same molecule, the result in assay [5], in assay [6], in assay [7] and in assay [8] was inactive.

Take `N#Cc1ccc(/C=C/C(=O)NCCCCCN2CCN(C(=O)Nc3ccc(Cl)c(C(F)(F)F)c3)CC2)cc1`: the growth inhibition in assay [1] is -7%; in assay [4], 94% (active). The inhibition in assay [2] is 42%; in assay [3], -1%. In addition, the result in assay [5], in assay [6], in assay [7] and in assay [8] was inactive.

For `CCCN1CCN(CCCNC(=O)c2cc3c(-c4ccc(Cl)cc4)nn(C)c3s2)CC1`, the growth inhibition in assay [1] is 20%; in assay [4], 88% (active). Also, the inhibition was 46% in assay [2] and -3% in assay [3]. Besides, the outcome in assay [5], in assay [6], in assay [7] and in assay [8] was inactive.

As to `CCOc1cc(C(=O)N[C@@H](Cc2ccccc2)[C@H](O)CNCc2cc(OC)cc(OC)c2)cc(N2CCCCS2(=O)=O)c1`, the growth inhibition in assay [1] is 98% (active); in assay [4] it was 100% (active). The inhibition in assay [2] is -2%; in assay [3], 5%. The result in assay [5], in assay [6], in assay [7] and in assay [8] was inactive.
